# Potency and affinity values are given separately.
# Tests used:
# Staphylococcus aureus = conditions: Concentration 20 uM; ASSAY_TEST Inhibition of Bacterial Growth; detection method Absorption (OD600); MEDIA CAMHB; plate type 384well; NBS; CORNING #3640; time 18 hr
# Escherichia coli = conditions: Concentration 20 uM; ASSAY_TEST Inhibition of Bacterial Growth; detection method Absorption (OD600); MEDIA CAMHB; plate type 384well; NBS; CORNING #3640; time 18 hr
Structure (SMILES),Inhibition (Staphylococcus aureus) [%],Inhibition (Escherichia coli) [%]
CCN1CCC[C@H]1CNC(=O)c1c(O)c(Cl)cc(Cl)c1OC [RACLOPRIDE],2.11,10.63
CC[C@H](C)C(=O)O[C@H]1CCC=C2C=C[C@H](C)[C@H](CC[C@@H]3C[C@@H](O)CC(=O)O3)[C@H]21 [MEVASTATIN],-0.69,8.43
CC(c1cc2ccccc2s1)N(O)C(N)=O (centres undefined) [ZILEUTON],-21.42,6.17
O=C(O)COCCN1CCN(C(c2ccccc2)c2ccc(Cl)cc2)CC1 (centres undefined) [CETIRIZINE],14.64,-0.91
CC(C)(C#N)c1cc(Cn2cncn2)cc(C(C)(C)C#N)c1 [ANASTROZOLE],-10.48,4.02
O=c1cnn([C@@H]2O[C@H](CO)[C@@H](O)[C@H]2O)c(=O)[nH]1 [6-AZAURIDINE],-22.3,4.59
CCOC(=O)c1ccc(OC(=O)CCCCCN=C(N)N)cc1.CS(=O)(=O)O,11.22,-0.78
COc1ccc(CC2c3cc(OC)c(OC)cc3CC[N+]2(C)CCC(=O)OCCCCCOC(=O)CC[N+]2(C)CCc3cc(OC)c(OC)cc3C2Cc2ccc(OC)c(OC)c2)cc1OC.O=S(=O)(O)c1ccccc1 (centres undefined),4.52,6.82
CC(C(=O)O)c1cccc(C(=O)c2ccccc2)c1 (centres undefined) [KETOPROFEN],6.88,-2.29
COCCCC/C(=N\OCCN)c1ccc(C(F)(F)F)cc1.O=C(O)/C=C\C(=O)O [FLUVOXAMINE MALEATE],7.49,3.58
CC(C)[C@H]1CC[C@H](C(=O)N[C@H](Cc2ccccc2)C(=O)O)CC1 [NATEGLINIDE],10.43,6.41
CN1CCN(CCCN2c3ccccc3Sc3ccc(C(F)(F)F)cc32)CC1.Cl.Cl [TRIFLUOPERAZINE HYDROCHLORIDE],19.71,0.85
O=C(O[C@H]1[C@H](Oc2ccccc2COC(=O)C2(O)C=CCCC2=O)O[C@H](CO)[C@@H](O)[C@@H]1O)c1ccccc1 (some centres undefined) [TREMULACIN],15.86,0.23
COc1cc2nc(N(C)CCCNC(=O)C3CCCO3)nc(N)c2cc1OC (centres undefined) [ALFUZOSIN],6,-0.93
COc1cc(C)c(/C=C/C(C)=C/C=C/C(C)=C/C(=O)O)c(C)c1C [ACITRETIN],-32.23,4.27
CS(=O)(=O)c1ccc(-c2cc(Br)sc2-c2ccc(F)cc2)cc1 [DUP-697],14.13,-0.37
CCCc1nc2c(C)cc(-c3nc4ccccc4n3C)cc2n1Cc1ccc(-c2ccccc2C(=O)O)cc1,33.03,4.91
CCCNCC(O)COc1ccccc1C(=O)CCc1ccccc1 (centres undefined) [PROPAFENONE],9.33,8.72
CCCc1c(OCCCCc2nnn[nH]2)ccc(C(C)=O)c1O [TOMELUKAST],5.76,7.84
C#C[C@]1(O)CC[C@H]2[C@@H]3CCC4=CC(=O)CC[C@@H]4[C@H]3CC[C@@]21CC [LEVONORGESTREL],8.4,3.88
C[n+]1ccccc1/C=N/O.[Cl-] [PRALIDOXIME CHLORIDE],12.69,4.53
CCN(CC)CC1CCCCN1CC(=O)N1c2ccccc2C(=O)Nc2cccnc21 (centres undefined) [OTENZEPAD],7.92,5.55
CC(O)CO.N[C@@H](C(=O)N[C@@H]1C(=O)N2C(C(=O)O)=C(CSc3c[nH]nn3)CS[C@H]12)c1ccc(O)cc1,31.82,5.65
Cc1ccc(O)c([C@H](CCN(C(C)C)C(C)C)c2ccccc2)c1.O=C(O)C(O)C(O)C(=O)O [TOLTERODINE TARTRATE],-0.49,-0.28
Nc1nc(O)c2ncn(CCC(CO)CO)c2n1 [PENCICLOVIR],6.12,2.89
Cc1ncc([N+](=O)[O-])n1CC(O)CCl (centres undefined) [ORNIDAZOLE],10.83,5.05
C[C@@H](O)[C@H]1C(=O)N2C(C(=O)O)=C(S[C@@H]3CN[C@H](C(=O)N(C)C)C3)[C@H](C)[C@H]12 [MEROPENEM],-14.17,7.87
